This is a sample that favours compounds with a hit; in the whole collection about 4.1% have one here.
DAX1 inh-1 = NR0B1 (DAX1) inhibition; P51843; HEK293 Gal4-DAX1 luciferase reporter, luminescence; inhibition, % at 6.75 µM; 0.99% of 340,000 active; AID 504766;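 active means inhibition above the mean over all tested compounds plus 3 SD, cut at about 4.2% in these data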;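 further: inhibition shows as a rise in luminescence from relieved DAX1 repression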
DAX1 inh-2 = DAX1 (NR0B1) inhibition, primary screen. 1.1% of 370,000 active. inhibition, % at 6.8 µM. HEK293T StAR-luciferase reporter, SF-1/DAX-1 repression relief;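 active means inhibition above the mean over all tested compounds plus 3 SD, cut at about 3.6% in these data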;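 further: higher inhibition means more luminescence from relief of DAX-1 repression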
hcDAF-12 act = H. contortus DAF-12 activation, primary screen | activation, % at 6.8 µM | HEK293 hcDAF-12 lit1-tk-luc reporter, luminescence; 0% DMSO, 100% Δ7-dafachronic acid | 1.4% of 370,000 active | AID 652067;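 active means activation above the mean of all tested compounds plus 3 SD, cut at about 5.5% in these data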
ssDAF-12 act = activators of S. stercoralis DAF-12 nuclear receptor; HEK293 ssDAF-12/GRIP1 lit1-tk-luc reporter, luminescence; % of 3 µM dafachronic acid response; activation, % at 6.8 µM; 1% of 370,000 active; AID 652126;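 active means activation above the mean over all tested compounds plus 3 SD, cut at about 0.9% in these data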
hgDAF-12 ag = agonists of H. glycines DAF-12 nuclear receptor | 1.8% of 370,000 active | HEK293 GAL4-hgDAF12 UAS-luciferase reporter, agonist luminescence; normalized to butyrate control | activation, % at 6.8 µM | AID 687014;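 active means activation above a cutoff set at the mean of all screened compounds plus 3 SD, cut at about 10% in these data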
LXRb hcDAF ctr = activates human LXR-beta, counter-screen for hcDAF-12 agonists; AID 743027; HEK293 Gal4-LXR tk-luc reporter, luminescence, 24 h; normalized: DMSO 0%, positive control 100%; 3,400 tested, under 10 active; shares compounds with hcDAF-12 act; activation, % at 6.8 µM;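 active means mean percent activation of the reporter above a cutoff set as the average over tested compounds plus their standard deviation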
Target sequence (P55055 whole entry, looked up, the tested form may be a part): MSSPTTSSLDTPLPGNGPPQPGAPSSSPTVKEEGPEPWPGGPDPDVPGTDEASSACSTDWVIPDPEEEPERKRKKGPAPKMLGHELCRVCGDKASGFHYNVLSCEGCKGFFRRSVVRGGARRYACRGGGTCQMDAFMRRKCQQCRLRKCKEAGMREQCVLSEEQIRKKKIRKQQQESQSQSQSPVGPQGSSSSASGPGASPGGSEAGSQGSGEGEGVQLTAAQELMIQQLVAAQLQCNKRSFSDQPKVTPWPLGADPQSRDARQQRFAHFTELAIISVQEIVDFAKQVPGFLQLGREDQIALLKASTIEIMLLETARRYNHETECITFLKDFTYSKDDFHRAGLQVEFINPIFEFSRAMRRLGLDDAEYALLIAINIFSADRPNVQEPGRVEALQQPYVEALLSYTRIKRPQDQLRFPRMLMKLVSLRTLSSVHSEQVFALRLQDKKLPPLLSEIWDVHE
hcDAF12 ag = hcDAF-12 agonism, confirmation assay; shares compounds with hcDAF-12 act; HEK293 hcDAF-12 lit1-tk-luc reporter, luminescence; % of Δ7-dafachronic acid response; activation, % at 6.8 µM; 61% of 3,400 active;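 active means mean activation across triplicate tests above the threshold derived from the earlier primary screen, cut at about 5.5% in these data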
hgDAF12 ag = confirmation of H. glycines DAF-12 agonists; shares compounds with hgDAF-12 ag; HEK293 GAL4-hgDAF12 luciferase reporter, agonist mode; percent of butyrate response; activation, % at 6.8 µM; 80% of 3,300 active;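 active means mean activation over triplicate wells above the hit cutoff derived from the earlier primary screen, cut at about 11% in these data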
LXR ag 2 = LXR-beta agonism as DAF-12 counter-screen; shares compounds with hgDAF-12 ag; HEK293 Gal4-LXR luciferase reporter, 24 h; activation, % at 6.8 µM; 3,300 tested, under 10 active;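 active means mean activation of the triplicate above a set limit carried over from the primary screen, none filed active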
Hits are given with their value; i = inactive; nt = no result shown.

SMILES | DAX1 inh-1 | DAX1 inh-2 | hcDAF-12 act | ssDAF-12 act | hgDAF-12 ag | LXRb hcDAF ctr | hcDAF12 ag | hgDAF12 ag | LXR ag 2
COC(=O)C1=C(c2ccc(OCc3ccccc3)cc2)C[C@@H]2CC[C@H]1N2C(=O)NCc1ccc(F)cc1 | i | i | i | i | i | nt | nt | nt | nt
CCOC(=O)CC[C@@H]1CC[C@]2(CCCN(Cc3ccccn3)C2)O1 | nt | i | i | i | i | nt | nt | nt | nt
O=C1NC(=O)N(CCNc2ncc(C(F)(F)F)cc2Cl)C(=O)C1/C=N/OCc1c(F)cccc1Cl (centres undefined) | i | i | i | i | i | nt | nt | nt | nt
COC(=O)C1=C(c2ccc(Cl)c(C(F)(F)F)c2)C[C@@H]2CC[C@H]1N2C(=O)N1CCC(O)(c2ccc(Cl)cc2)CC1 | i | i | i | i | i | nt | nt | nt | nt
COc1ccc(C(c2nnnn2C2CCCCC2)N2CCC3(CC2)C(=O)NCN3c2ccccc2)cc1 (centres undefined) | nt | i | i | i | i | nt | nt | nt | nt
CN1C(=O)NC(=O)C(C)(C2=CCCCC2)C1=O (centres undefined) | i | 3.9 | i | i | 22 | nt | nt | 13 | i
Cc1ccc(N2C(=O)/C(=C/N3CCN(C(=O)c4ccco4)CC3)C(=O)NC2=S)cc1C | i | i | i | i | i | nt | nt | nt | nt
COc1ccc(-c2cc(=Nc3cccc(C(=O)O)c3)c3cc(C)ccc3o2)cc1 | i | i | i | 0.9 | 19 | nt | nt | 19 | i
CC(=Nc1ccccc1N)c1c(O)n(C)c(=O)[nH]c1=O | i | i | 7.7 | 1.8 | i | i | i | nt | nt
CCCCn1c(=O)c(C(=O)Nc2ccccc2F)c(O)c2ccccc21 | i | i | 7.0 | i | i | i | 6.1 | nt | nt
O=C(c1cc2cc(Br)ccc2[nH]1)N1CCC2(CC1)OCCO2 | i | i | 7.6 | i | i | i | i | nt | nt
Cc1cc(C(=O)CS(=O)(=O)c2ccccc2)cc(C)c1OC(=O)N(C)C | i | 4.0 | i | i | 14 | nt | nt | i | i
CCCCn1c(=O)c(C(=O)Nc2ccsc2C(=O)OC)c(O)c2ccccc21 | i | i | 7.2 | i | i | i | i | nt | nt
Cc1ccc(OC(=O)N(C)C[C@H]2OCc3cnnn3CCCC(=O)N([C@H](C)CO)C[C@H]2C)cc1 | nt | i | i | i | i | nt | nt | nt | nt
Oc1cc(O)cc(/C=C/c2ccc(O)cc2O)c1 | i | nt | nt | nt | nt | nt | nt | nt | nt
COc1ccc2c(c1)NP(=S)(Oc1ccccc1)N2 (centres undefined) | i | i | i | i | 13 | nt | nt | i | i

Screening data as filed in PubChem BioAssay.
